Measured values taken from PubChem BioAssay.

These compounds were tested against NADPH oxidase 5 (Homo sapiens) (UniProt Q96PH1) (assay: NOX5-dependent H2O2 signal modulators, primary screen, NOX inhibitor project, cell-based, HEK293-NOX5, Amplex Red fluorescence (AID 1161)). Conditions: HEK293-NOX5, ionomycin, 45 min, higher = more signal.
Sequence of NADPH oxidase 5 (Homo sapiens) (Q96PH1 whole entry, looked up): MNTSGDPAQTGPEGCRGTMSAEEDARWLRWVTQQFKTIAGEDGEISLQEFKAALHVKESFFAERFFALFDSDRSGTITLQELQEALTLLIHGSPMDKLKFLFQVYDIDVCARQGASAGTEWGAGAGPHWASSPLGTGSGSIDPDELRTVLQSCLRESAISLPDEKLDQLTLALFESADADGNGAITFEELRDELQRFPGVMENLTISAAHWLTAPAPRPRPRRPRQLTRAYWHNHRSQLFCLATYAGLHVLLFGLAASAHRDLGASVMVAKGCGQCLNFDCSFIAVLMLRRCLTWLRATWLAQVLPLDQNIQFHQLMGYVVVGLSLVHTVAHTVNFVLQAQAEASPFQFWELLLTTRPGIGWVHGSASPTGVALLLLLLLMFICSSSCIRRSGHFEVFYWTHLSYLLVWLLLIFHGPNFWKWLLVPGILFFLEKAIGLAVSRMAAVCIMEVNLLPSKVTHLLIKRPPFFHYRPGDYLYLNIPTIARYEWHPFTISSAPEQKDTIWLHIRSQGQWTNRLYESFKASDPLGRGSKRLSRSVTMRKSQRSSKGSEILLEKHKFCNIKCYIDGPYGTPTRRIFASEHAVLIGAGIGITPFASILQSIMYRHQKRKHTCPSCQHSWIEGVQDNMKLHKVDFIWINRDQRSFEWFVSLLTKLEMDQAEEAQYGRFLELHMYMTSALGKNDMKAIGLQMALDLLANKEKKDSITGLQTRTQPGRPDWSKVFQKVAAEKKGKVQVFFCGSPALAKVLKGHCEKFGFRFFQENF
C[N+](C)(C)CCCCNC(=O)[C@H]1C[C@H]2C(=O)N[C@@H](Cc3ccccc3)C(=O)N2[C@H]1c1ccc(O)cc1 was tested, and the z-score was -2.42.
[N-]=[N+]=NCc1ccccc1C[C@]1(C(=O)N2CCOCC2)N=C(c2ccc(OCCCO)cc2)O[C@H]1c1ccccc1N=[N+]=[N-] showed a z-score of -2.7.
In the case of CC(=O)NCCCC[C@@H]1NC(=O)[C@@H]2C[C@H](C(=O)NCCCCN(C)C)[C@H](c3cccc(OCCO)c3)N2C1=O, the z-score is reported as -0.205.
In the case of COc1ccc(C(O)C2C=CC3C(=O)N(c4ccccc4)C(=O)C3N2Nc2ccc(C(C)C)cc2)cc1OCc1ccccc1 (stereo unspecified), the z-score is reported as -1.22.
[N-]=[N+]=Nc1ccccc1[C@H]1OC(c2ccc(OCCCO)cc2)=N[C@@]1(Cc1ccccc1)C(=O)O gave a z-score of 1.75.
O=C(NCc1ccccc1)[C@@]1(Cc2ccccc2)N=C(c2ccc(OCCCO)cc2)O[C@H]1c1ccccc1 gave a z-score of 0.756.
CCOC1=C2C(CN(S(=O)(=O)c3ccc(C)cc3)C2c2ccc(C)cc2)C2C(=O)N(c3ccccc3)C(=O)C2C1 (stereo unspecified) was tested, and the z-score was -0.229.
In the case of CCOC(=O)C[C@H]1[C@H](OC(=O)c2ccc(C(=O)c3ccccc3)cc2)[C@@H](NC(=O)c2ccc(-c3ccccc3)cc2)c2cc(OCCCO)ccc2N1C(=O)c1ccccc1, the z-score is reported as 0.551.
In the case of COCCOC(=O)N1C(=O)[C@@]2(c3cc(C#Cc4ccc(OC)cc4)ccc31)[C@H](c1ccc(O)cc1)N1[C@H](c3ccccc3)[C@H](c3ccccc3)OC(=O)[C@H]1[C@@H]2C(=O)NC[C@H](O)c1ccccc1, the z-score is reported as 1.1.
COc1ccc(C(=O)O[C@H]2CC[C@]3(C)C4=C(CCC3C2(C)C)[C@]2(C)CC[C@H]([C@H](C)CCCC(C)C)[C@@]2(C)CC4)cc1 (stereo partly specified) gave a z-score of 0.467.
Compound COc1ccc(C(=O)Nc2ccc(CN3C(=O)[C@@]4(O[C@@H](CCn5cc([C@H](O)c6ccccc6)nn5)[C@H]([Si](C)(C)c5ccc(OC)cc5)[C@H]4C)c4ccccc43)cc2)cc1 has a z-score of 2.2.
For O=C1c2ccccc2[C@@]2(Cc3ccccc3N(CCN3CCOCC3)C2=O)[C@H](c2ccc(CO)cc2)N1Cc1ccccc1, the z-score was -0.606.
With CC[C@@H]1C=C(C(=O)O)[C@H](c2ccco2)N1S(=O)(=O)c1ccc(C)cc1 the z-score was -0.764.
Work on O=C1OCCC/C=C\[C@H]2OC34C=CCN(CCN5CCOCC5)C(=O)[C@H]3N(CCCO)C(=O)[C@@H]4C12 (stereo partly specified) yielded a z-score of 2.27.
COC(=O)[C@@]1(Cc2ccccc2)[C@H]2c3cc(C(=O)N4CCCC4)n(Cc4nc5ccccc5[nH]4)c3C[C@H]2CN1C(=O)c1ccccc1 gave a z-score of -3.
For CC(C)c1ccc(NN2C(C(O)C(c3ccccc3)c3ccccc3)C=CC3C(=O)N(c4ccccc4)C(=O)C32)cc1 (stereo unspecified), the z-score was -4.98.
Compound C#CCN(Cc1ccccc1Br)C(/C=C/c1ccccc1)CO (stereo unspecified) has a z-score of -2.02.
For O=C1C2C=CC(C(O)c3c(F)cccc3Cl)N(Nc3ccccc3)C2C(=O)N1c1ccccc1 (stereo unspecified), the z-score was -2.42.
With NC(=O)[C@@H]1[C@H]2C(=O)O[C@H](c3ccccc3)[C@H](c3ccccc3)N2[C@H](c2ccc(O)cc2)[C@@]12C(=O)Nc1ccc(C#CC3(O)CCCCCC3)cc12 the z-score was -0.125.
CCOC(=O)C[C@H]1[C@H](OC(=O)Cc2ccc3c(c2)OCO3)[C@@H](NC(=O)c2ccc3ccccc3c2)c2cc(OCCCO)ccc2N1C(=O)c1ccccc1 gave a z-score of -2.56.
CN(C)C(=O)[C@]1(Cc2ccccc2N=[N+]=[N-])N=C(c2ccc(OCCCO)cc2)O[C@@H]1c1ccccc1 gave a z-score of -1.67.
For COC(=O)c1c(CC[C@@H](CO)NC(=O)N[C@@H](C)Cn2cc(C3(O)CCCCC3)nn2)oc(C(C)=O)c1C(=O)OC, the z-score was -2.88.
With O=C1C2C=CC(C(O)c3ccc(F)cc3)N(Nc3ccccc3F)C2C(=O)N1c1ccccc1 (stereo unspecified) the z-score was -2.17.
For O=C(c1ccccc1)N1Cc2ccccc2[C@@H]2OC(c3ccc(OCCCO)cc3)=N[C@]2(Cc2ccccc2)C1=O, the z-score was -0.781.
For C=C(COC)/C(=C/C[C@H](OC(=O)c1ccncc1)c1ccc(OCCO)cc1)c1cnc2ccccc2c1, the z-score was -0.608.
Work on COCCOC(=O)N1C(=O)[C@@]2(c3cc(C#CCNC(N)=O)ccc31)[C@H](C(=O)NC[C@H](O)c1ccccc1)[C@H]1C(=O)O[C@H](c3ccccc3)[C@H](c3ccccc3)N1[C@@H]2c1ccccc1OCCO yielded a z-score of -0.63.
COc1ccc([C@H]2C[C@H]3C(Br)=C[C@@H]2C(=O)[C@]32CO2)cc1 was tested, and the z-score was -0.837.
Compound C=CCOC(=O)[C@@H]1[C@H]2C(=O)O[C@H](c3ccccc3)[C@H](c3ccccc3)N2[C@H](c2ccc(OCCOC(=O)[C@@H]3C[C@@H]4C(=O)N[C@@H](Cc5ccccc5)C(=O)N4[C@@H]3c3ccc(O)cc3)cc2)[C@@]12C(=O)Nc1ccc(I)cc12 has a z-score of 0.591.
Compound O=C1OCC=C[C@H]2OC34C=CCN(c5ccc6ccccc6c5)C(=O)[C@H]3N(CCCCCCO)C(=O)[C@@H]4[C@@H]12 (stereo partly specified) has a z-score of 2.12.
Work on [N-]=[N+]=Nc1ccccc1C[C@]1(C(N)=O)N=C(c2ccc(OCCCO)cc2)O[C@H]1c1ccccc1 yielded a z-score of -1.32.
O=C1OCCC/C=C\[C@H]2OC34C=CCN(Cn5nnc6ccccc65)C(=O)[C@H]3N(CCO)C(=O)[C@@H]4C12 (stereo partly specified) gave a z-score of 1.92.
COc1cc2c(cc1OC)CN(C(=O)[C@H]1[C@@H]3C(=O)O[C@@H](c4ccccc4)[C@@H](c4ccccc4)N3[C@@H](c3ccc(O)cc3)[C@]13C(=O)Nc1ccc(C#CC4=CCCCC4)cc13)CC2 showed a z-score of 1.88.
Cc1ccc(S[C@]2(C(=O)NCC(C)C)CC(=O)N(Cc3cc(C(F)(F)F)cc(C(F)(F)F)c3)[C@@H]2c2ccc(CO)cc2I)cc1 was tested, and the z-score was -0.95.
For CCCC[C@@H]1C[C@H]1[C@@H](NC(=O)c1ccco1)c1ccc(C(=O)OC)cc1, the z-score was 1.82.
Work on O=C1O[C@H](c2ccccc2)[C@H](c2ccccc2)N2[C@H]1[C@@H](C(=O)O)[C@]1(C(=O)Nc3ccc(C#CC4=CCCCC4)cc31)[C@H]2c1ccccc1OCCO yielded a z-score of -1.08.
CC(=O)N1Cc2ccccc2C[C@@]2(COC(c3ccc(OCCCO)cc3)=N2)C1=O showed a z-score of -1.24.
